# This is a sample that favours compounds with a hit; in the whole collection about 3.2% have one here.
# SMARCA2 activ: activators of SMARCA2 function; MG213 cells, MMTV-luciferase reporter, dexamethasone, overnight; activation, % at 9.1 µM; 1% of 370,000 active; AID 652017; in the data active = activation above about 7.8%;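 note: 0% = vehicle wells and 100% = reference activator wells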
# Dyrk1A ADPGlo: inhibitors of rat Dyrk1A kinase. 0.43% of 310,000 active. AID 504441. ADP-Glo luminescence, NFATc1 peptide. inhibition, % at 12.5 µM. Q63470; in the data active = inhibition above about 50%;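 note: plate controls were vehicle with enzyme for no effect and no enzyme for full effect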
# Rtt109 Vps75: C. albicans Rtt109 histone acetyltransferase inhibition; Q5AAJ8; purified Rtt109/Vps75, ThioGlo CoA-SH fluorescence, 4 h; inhibition, % at 34.9 µM; 0.16% of 330,000 active; AID 540336;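 active = inhibition of at least 50% in every replicate; inconclusive = best replicate reaches 50% inhibition but some replicates fall short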
# Target sequence (Q5AAJ8 whole entry, looked up): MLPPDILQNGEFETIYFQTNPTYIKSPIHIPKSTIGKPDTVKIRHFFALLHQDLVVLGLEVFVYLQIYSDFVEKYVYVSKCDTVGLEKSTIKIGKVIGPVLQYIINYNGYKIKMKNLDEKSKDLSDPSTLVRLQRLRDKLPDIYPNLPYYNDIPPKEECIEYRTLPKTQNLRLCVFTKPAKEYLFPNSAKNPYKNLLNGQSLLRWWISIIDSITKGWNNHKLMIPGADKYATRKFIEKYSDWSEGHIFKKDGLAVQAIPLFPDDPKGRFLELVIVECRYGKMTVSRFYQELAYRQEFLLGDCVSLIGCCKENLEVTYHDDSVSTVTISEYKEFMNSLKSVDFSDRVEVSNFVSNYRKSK
# CDK5 p35 inh: blocks human CDK5/p35 kinase activity; Recombinant CDK5/p35, ADP-Glo luminescence, 60 min; inhibition, % at 10 µM; 0.01% of 330,000 active;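 active = highest replicate inhibition of at least 50% and at least 75% of replicates reaching 50%; inconclusive = only one of the two criteria met; inactive = both criteria failed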;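 note: plate controls were DMSO neutral control for no effect and GW8510 at 10 µM for full effect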
# dFosB activator: activators of mouse delta FosB homodimer. AID 493131. activation, % at 25 µM. 0.99% of 340,000 active. purified delta FosB, TAMRA-CDK5 oligo fluorescence polarization; percent of positive-control signal above neutral wells;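 active = mean activation above about 17%, with every replicate also reaching it, limit read from the data, passing the limit was not always enough; inconclusive = only one of the two conditions met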
# Target sequence (P13346 whole entry, looked up): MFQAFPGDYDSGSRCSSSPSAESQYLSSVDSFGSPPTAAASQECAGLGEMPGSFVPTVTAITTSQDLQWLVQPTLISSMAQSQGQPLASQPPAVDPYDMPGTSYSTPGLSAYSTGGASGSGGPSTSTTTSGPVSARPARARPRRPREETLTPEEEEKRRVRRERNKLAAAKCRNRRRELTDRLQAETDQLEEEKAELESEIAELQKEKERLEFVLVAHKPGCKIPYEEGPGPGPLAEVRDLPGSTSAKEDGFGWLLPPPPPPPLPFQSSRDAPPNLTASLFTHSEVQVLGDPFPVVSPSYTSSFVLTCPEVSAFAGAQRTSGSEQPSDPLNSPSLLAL
# esBAF inh: blocks esBAF chromatin remodeling in mouse ES cells; Bmi1-luciferase knock-in reporter, 24 h; 100% = twice the neutral-well signal; reporter increase, % at 12.5 µM; 2% of 350,000 active; AID 602393; in the data active = activation above about 40%; inconclusive = no clear call, values can overlap the other calls;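 note: 0% = median of the plate's neutral control wells and 100% = double that signal; a rise in the Bmi1 reporter signal indicates esBAF inhibition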
# esBAF Ring1 qPCR: esBAF inhibition confirmed by Ring1 de-repression; shares compounds with esBAF inh; mouse ESC E14, Ring1 mRNA RT-qPCR fold change; fold change at 33 µM; 550 tested, under 10 active;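 active = Ring1 gene expression raised more than 2-fold over untreated cells in both replicates at either tested dose; inconclusive = only one replicate above 2-fold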;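 note: Ring1 transcript normalised to actin housekeeping signal by TaqMan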
# Fgf4 repress: represses Fgf4 in mouse ESCs, confirming esBAF inhibition | shares compounds with esBAF inh | mouse ESC E14, Fgf4 mRNA qPCR fold change; active compounds read low | Fgf4 expression fold change at 33 µM | 4% of 550 active | AID 743177;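 active = Fgf4 expression under 0.8 fold of control in both repeat measurements at one or both tested doses; inconclusive = under 0.8 fold in just a single repeat measurement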;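 note: Fgf4 transcript normalised to actin in duplex TaqMan qPCR; cells exposed to compound for 24 h before lysis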
# esBAF Bmi1 qPCR: esBAF inhibition confirmed by Bmi1 de-repression; shares compounds with esBAF inh; mouse ESE14 ES cells, Bmi1 mRNA qPCR fold; active compounds read high; fold change at 33 µM; 550 tested, under 10 active;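 active = Bmi1 expression fold change above 6 at either tested concentration, seen in replicate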;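 note: higher fold means more Bmi1 de-repression and stronger esBAF inhibition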
# A549 cytotox: cytotoxicity in A549 cells; shares compounds with esBAF inh; plate reader; cell viability change % (negative = cytotoxic), % at 25 µM, hits read low; 550 tested, under 10 active; AID 743188; call rule not given here
# HepG2 tox SP: kills or reduces viability of HepG2 cells; AID 743189; activity change, negative = inhibition, % at 25 µM; HepG2 cytotoxicity, plate reader; active compounds read low; shares compounds with esBAF inh; 4% of 550 active; in the data active = activity change below about -50%
# HEK293 cytotox SP: cytotoxicity in HEK293 cells; shares compounds with esBAF inh; plate reader; activity change, negative = inhibition, % at 25 µM, hits read low; 3% of 550 active; AID 743190; in the data active = activity change below about -38%, passing the limit was not always enough
# SMARCA2 act conf: SMARCA2 activation, confirmation screen; shares compounds with SMARCA2 activ; MG213 cells, MMTV-luciferase with dexamethasone, luminescence, overnight; MG213 cells expressing E1A, Rb sequestered; DMSO wells 0%, reference activator 100%; activation, % at 9.1 µM; 30% of 3,500 active; AID 652260;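 active = activation above its plate's cutoff, the mean activation of tested wells plus 3 SD, cut at about 7.9% in these data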
# VP16 Luc act: activates GAL4-VP16 luciferase, flagging SMARCA2 activator hits. HEK293 GAL4-VP16 pG5luc reporter, luciferase luminescence; scaled: DMSO wells 0%, SAHA wells 100%. shares compounds with SMARCA2 activ. 41% of 3,500 active. activation, % at 9.1 µM;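 active = activation above the solvent-only control well mean plus 3 SD, averaged across control plates, cut at about 5.2% in these data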
# An asterisk follows results filed as active; ? = inconclusive; . = not tested or not shown.
SMILES,SMARCA2 activ,Dyrk1A ADPGlo,Rtt109 Vps75,CDK5 p35 inh,dFosB activator,esBAF inh,esBAF Ring1 qPCR,Fgf4 repress,esBAF Bmi1 qPCR,A549 cytotox,HepG2 tox SP,HEK293 cytotox SP,SMARCA2 act conf,VP16 Luc act
Nc1ccc2c(c1)C(=O)c1ccccc1C2=O,11.7*,2.4,8.7,-1.1,0.3,69.2*,.,.,.,.,.,.,9.1*,9.0*
CO[C@@H]1CN(C)C(=O)c2ccc(NC(=O)Cc3ccccc3)cc2OC[C@@H](C)N(C(C)=O)C[C@@H]1C,.,.,.,.,.,3.3,.,.,.,.,.,.,.,.
Cn1c(=Nc2ccc(N3CCOCC3)cc2)ccc2ccccc21,-0.6,-0.5,-0.3,-0.2,-4.4,-8.0,.,.,.,.,.,.,.,.
COCC(=O)Nc1ccc2c(c1)C(=O)N(C)C[C@@H](OC)[C@H](C)CN(Cc1ccccn1)[C@H](C)CO2,.,.,.,.,.,0.5,.,.,.,.,.,.,.,.
C=CC(C)(C)c1c2occc2c(O)c2ccc(=O)oc12,1.3,10.1,5.1,0.3,1.6,-10.1,.,.,.,.,.,.,.,.
CN1CCN(c2ccc(NC(=O)c3ccc(-c4ccc(Cl)cc4)o3)cc2)CC1,9.1*,8.9,-0.6,-1.3,6.7,-56.0,.,.,.,.,.,.,6.7,0.2
CCCNC(=O)Nc1ccc2c(c1)C(=O)N(C)[C@@H]1CC[C@H](CC(=O)OC)O[C@@H]1CO2,.,.,.,.,.,5.7,.,.,.,.,.,.,.,.
COC(=O)c1sccc1NC(=O)c1ccc(OC)cc1,16.6*,7.6,-8.7,-0.7,-26.9,75.8*,1.33,1.04,1.88,-19.0,-12.9,-5.6,4.5,0.3
COc1ccccc1NC(=O)CSc1nncn1-c1ccccc1,3.4,.,4.8,-3.3,3.0,-2.0,.,.,.,.,.,.,.,.
COc1ccc2c(c1OC)C(=O)OC2Nc1nc(-c2cc3cc(Br)ccc3oc2=O)cs1 (configuration not stated),9.2*,-0.5,14.0,-0.4,-7.8,64.9*,0.985,1.01,1.48,-16.5,-34.7,-17.6,11.9*,7.9*
COc1ccc(NC(=O)c2cc(F)cc(F)c2)cc1Cl,9.0*,0.7,3.0,1.6,-3.1,57.5*,1.38,1.13,1.5,-6.9,-10.8,-0.3,0.9,2.7
Cc1ccsc1C(=O)NNC(=O)C1CCCCC1C(=O)O (configuration not stated),2.1,0.7,-3.2,0.3,-0.4,32.9,.,.,.,.,.,.,.,.
C[C@H]1CN([C@@H](C)CO)C(=O)c2cc(NC(=O)Nc3ccc(F)cc3)ccc2O[C@@H]1CN(C)C(=O)Nc1ccc(F)cc1,.,.,.,.,.,-0.3,.,.,.,.,.,.,.,.
COc1c(C(=O)NNC(=O)c2ccccc2)csc1Br,15.7*,.,3.5,1.0,-2.0,55.6*,1.18,0.897,1.67,4.7,-37.9,2.3,3.1,7.0*
O=C1c2ccccc2CN1c1ccccc1,9.7*,2.5,-3.9,0.0,0.6,55.0*,1.26,1,1.56,-13.9,-32.4,-23.4,11.2*,9.8*
O=C(COC(=O)c1ccccc1NS(=O)(=O)c1cccs1)NC1CCCCC1,-3.8,4.0,2.9,0.2,-8.0,.,.,.,.,.,.,.,.,.
CC(C)NC(=O)N1C[C@@H]2[C@H](c3ccccc31)[C@@H](CO)N2C(=O)c1ccccn1,.,.,.,.,.,-2.5,.,.,.,.,.,.,.,.
COc1ccc(Nc2nc(C)c(C(C)=O)s2)cc1,8.2*,.,.,.,.,81.7*,1.18,0.878,1.42,-4.7,-7.8,-0.3,2.2,10.2*
COc1ccc(-c2cc(C(=O)Nc3ccc(NC(C)=O)cc3)[nH]n2)c(C)c1,9.6*,.,.,.,.,60.6*,1.16,1.02,1.52,-11.7,0.7,-10.6,3.4,2.2
COc1cc(/C=C/c2ccc3cccc([N+](=O)[O-])c3n2)ccc1OCC(=O)O,-0.2,45.6,27.4,-1.5,-6.0,-6.7,.,.,.,.,.,.,.,.
c1ccc2nc3c(ccc4ccccc43)cc2c1,14.6*,.,10.9,-0.1,-23.3,70.4*,0.925,1.03,1.08,-11.6,31.4,-16.7,4.6,7.7*
COc1ccc(-c2c(C)nc(N)nc2-c2ccc(OC)cc2O)cc1,-4.3,-3.8,3.1,0.9,-5.9,-1.2,.,.,.,.,.,.,.,.
Nc1n[nH]c(N)c1N=Nc1ccc(Cl)cc1,-2.0,-0.6,-2.4,-0.6,-0.7,52.8*,1.4,1.07,1.87,0.2,3.3,4.8,.,.
Cc1ccc2c(CN(C)Cc3ccccc3)cc(=O)oc2c1,10.7*,.,.,.,.,88.3*,1.14,0.951,1.47,-12.2,-6.5,-22.4,12.4*,11.5*
COc1ccc2cc3cc(C(=O)NCc4ccccn4)oc3nc2c1,-3.2,33.5,-2.8,-0.3,-31.4,3.2,.,.,.,.,.,.,.,.
SMILES,SMARCA2 activ,Dyrk1A ADPGlo,Rtt109 Vps75,CDK5 p35 inh,dFosB activator,esBAF inh,esBAF Ring1 qPCR,Fgf4 repress,esBAF Bmi1 qPCR,A549 cytotox,HepG2 tox SP,HEK293 cytotox SP,SMARCA2 act conf,VP16 Luc act
CCOC(=O)C1=C(C)N(C[C@@H]2CC[C@@H](Cc3ccc(-c4ccccc4)cc3)O2)C(=O)NC1c1ccc(-c2ccccc2)cc1 (some centres not stated),-0.3,.,10.1,0.6,?,-5.5,.,.,.,.,.,.,.,.
CCN1CCN(c2ccc(NC(=O)c3cc4ccccc4cc3OC)cc2C)CC1,12.3*,6.2,-0.8,1.1,13.6,7.5,.,.,.,.,.,.,8.1*,12.5*
O=C(N[C@H]1CC[C@@H](CCn2cc(-c3ccccc3)nn2)O[C@@H]1CO)c1cnccn1,.,.,.,.,.,-3.9,.,.,.,.,.,.,.,.
CC1(C)Cc2c(C#N)c(NCCO)nc(-c3ccco3)c2CO1,8.6*,14.7,-33.4,-0.1,-5.6,-9.7,.,.,.,.,.,.,-0.4,2.1
N#CC(c1ccccc1O)N1N=C(c2ccccc2)CC1c1ccccc1 (configuration not stated),-1.1,6.8,9.7,3.4,-9.6,58.0*,1.11,0.953,1.34,-2.6,6.9,-3.6,.,.
Cc1cccc(NC(=O)c2ccccn2)c1C,8.3*,-0.2,-14.5,-0.7,-5.1,62.8*,0.791,1,1.24,-14.0,-5.9,-16.8,13.4*,8.4*
Cc1cc(NC(=O)CSc2nc3ccccc3c(=O)n2Cc2ccccc2)no1,-3.1,8.3,-11.2,1.4,-0.7,.,.,.,.,.,.,.,.,.
CN(C(=O)c1ccc2c(Cl)c3c(nc2c1)CCC3)c1ccccc1,2.6,3.4,0.8,1.2,-9.1,87.9*,1.4,0.984,1.76,2.7,-22.7,1.3,.,.
COc1ccc(/C=C/C(=O)NC(=S)N2CCOCC2)cc1,2.3,2.1,-6.1,0.8,-3.4,31.3,.,.,.,.,.,.,.,.
